# The sample as a whole holds a higher share of hits than the screen did.
# Pf Dd2 inh: blocks in vitro growth of P. falciparum Dd2; P. falciparum Dd2 growth, SYBR Green, 72 h; Potency, µM (top dose mostly 28.9 µM), for the others: top-dose activity, negative = inhibition, most hits filed as inhibitors; 4.3% of 120,000 active; AID 1347417; active means well fitted inhibition curve with a large enough effect;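 further: plate controls were DMSO vehicle for no effect and reference drug for full effect; nearly all actives have a fitted effect of over 65% in size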
#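 Readout: SYBR Green fluorescence, 485 nm excitation, 535 nm emission, after ~16 h lysis at 37C. Before that, Dd2-infected red cells (2.5% hematocrit) grew 72 h with compound, 29 uM top final concentration.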
# * marks the source's active call; other numbers are inactive results; i = inactive; ! = not confirmed by another sample; [ ] = another dose, or the depositor's remark. Potency means the concentration at half of the fitted maximal effect.
SMILES,Pf Dd2 inh
CCOC(C)c1ccc(-c2cc(C)n[nH]c2=O)cc1 (stereo unspecified),-14%
O=C(CN1C(=O)NC(c2ccc(Cl)cc2)C2=C1COC2=O)Nc1ccc2c(c1)CCC2 (stereo unspecified),-25%
O=C(Cc1ccc(N(Cc2ccc(F)cc2)C(=O)c2ccco2)cc1)NCC1CC1,-5%
CCOC(=O)CSc1nc2ccc(NC(=O)c3ccc(C)cc3)cc2s1,1%
Cn1cc([C@@H](NC(=O)c2scc3c2CCCC3)C2CC(O)C2)cn1 (stereo partly specified),-1%
Cc1cc(Cn2cc3c4c(cccc42)[C@H](CC(C)C)N[C@H](C(=O)NCc2cncn2C)C3)no1,11µM*
COC(=O)C1=CN(CC(=O)Nc2ccc(C)cc2Cl)S(=O)(=O)N=C1C,79%
CCOC(=O)C1(Cc2cccc(Cl)c2)CCCN(Cc2cnn(C)c2)C1 (stereo unspecified),i
NC(=O)CCn1cc(CN(CCO)Cc2ccccc2F)c2ccccc21,2.2µM*
COCc1noc([C@@H]2CC(F)(F)CN2C(=O)c2coc(C)n2)n1,19%
Cc1ccc(CC(=O)N2CCC(c3n[nH]c(=O)n3-c3ccccc3)CC2)cc1,i
CO[C@H]1C(=O)N(C2CCN(S(=O)(=O)c3cccs3)CC2)[C@H]1c1ccncc1,8%
COCCN1CCC(CN(CC2CCCO2)C(=O)c2cc(Cl)cn2C)CC1 (stereo unspecified),i
CCCOc1ccc(CN2C[C@@H](CO)[C@H](c3ccccn3)C2)cc1,2.8µM*
CCn1cc(CNC2CC(=O)N(CCc3ccccc3)C2)cn1 (stereo unspecified),-20%
Cc1ccc2[nH]c(CN3CCNCC(C(=O)O)C3)nc2c1C (stereo unspecified),-13%
Cc1ccc(C(=O)N2CC(C(=O)N(C)C)C3(CCOCC3)C2)c(C)c1 (stereo unspecified),-3%
O=C(NC1CCN(c2cc(-c3cccs3)[nH]n2)C1)c1cccc(OC(F)(F)F)c1 (stereo unspecified),i
CS(=O)(=O)N1CCC2(CC1)CN(Cc1ccc(O)cc1)Cc1ccccc1O2,5%
CCc1ccccc1Nc1nn2c(=O)c3ccc(C(=O)NC4CCCCC4)cc3nc2s1,-20%
CC(C)(C)c1nnc([C@H]2CCN(Cc3cnc4ccccc4c3)C2)o1,i
Cc1cc(-c2nc3ccncc3[nH]2)c(C)[nH]1,20µM*!
CCN(CC)CCNC(=O)Cn1ncc2c3ccccc3n(Cc3ccc(Cl)cc3)c2c1=O,5µM*
Cc1ccc(N2CC(c3noc(C4(c5ccccc5)CC4)n3)CC2=O)cc1 (stereo unspecified),-18%
O=C(O)CC1(CC(=O)N2CC[C@H]3NC(=O)N(c4ccc(F)cc4)C(=O)[C@H]32)CCCC1,-3%[44.1 µM]
SMILES,Pf Dd2 inh
COC(=O)Cn1c(SCCOc2ccccc2Cl)nc2ccccc21,22%
CC(=O)N1Cc2ccccc2CC2(CCCN2CC2CCCC2)C1 (stereo unspecified),10µM*
CCOc1ccc(NC(=O)CCn2ccn3nc4c(c3c2=O)CCCC4)cc1,-7%
CC(=O)NC[C@@H]1C=C(C)[C@H](Cc2nc3ccccc3n2C)C[C@H]1C(C)C,i
Cc1ccc2nc(C3CCN(Cc4cccc(-c5ccsc5)c4)CC3)[nH]c(=O)c2c1,7%
COc1ccc(NC(=O)c2c(C)oc3ccc(O)c(CN4CCCC(C)C4)c23)cc1Cl (stereo unspecified),0.4µM*
CN(C)c1nc(-c2ccccc2)nc2c1CCN(C(=O)C1CC1)C2,-11%
O=C1NCCCCCCN(Cc2ccncc2)[C@@H]2CN(C3CCOCC3)CC[C@@H]12,8%
COCCn1c(=O)n([C@H]2CCCN(C(=O)CN3CCCC3=O)C2)c2ncccc21,5%
O=C1COCC2(CN1Cc1cccc(OC(F)(F)F)c1)CN(c1ccccn1)C2,i
Cc1cccc(Cn2c(=O)n(CC3CCC(C(=O)NC(C)C)CC3)c(=O)c3sccc32)c1 (stereo unspecified),-5%
COc1c(Cl)cc(Cl)cc1/C=C(\C#N)c1nc2ccccc2[nH]1,5.6µM*
C#CCNC(=O)c1nc(-c2ccc([S+](C)(=O)[O-])cc2)c2cnccn12,i
Cc1cc(-c2nc3ncccc3o2)ccc1NC(=O)COc1cc(C)c(Cl)c(C)c1,4%
CCCN1CCN(CCCNC(=O)c2ccc3c(c2)sc2nc(-c4ccc(OCC)cc4)cn23)CC1,1.3µM*
CN(Cc1nc(COc2ccccc2)no1)CC1(N2CCOCC2)CCCCC1,8.9µM*
Cc1cc(C)c([S+](=O)([O-])c2nnn3c2nc(N2CCC(F)CC2)c2ccccc23)c(C)c1,11µM*
CC1=C[C@@H](CN(C)CCc2ccccn2)[C@H](C(C)C)C[C@H]1Cc1nnc(-c2ccncc2)o1,3.5µM*
CC(C)(C)OC(=O)N1CCC(c2c(C(=O)NC3CCCCC3)cnn2-c2cccc(Cl)c2)CC1,8.9µM*
O=C(CN1C(=O)CNC1=O)N[C@@H]1[C@@H](Cc2ccccc2)[C@H]2OCC[C@@H]12,11%
CCCOC(=O)N1CCCC(C(=O)Nc2ccccc2-c2ccc(OC)cc2)C1 (stereo unspecified),-21%
COc1cc(CN2CCN(S(=O)(=O)c3ccccc3)CC2)cc(OC)c1O,-8%
CCCN(CC1CCOC1)C(=O)NCc1ccc(F)cc1 (stereo unspecified),13%[5.79 µM]
CCNC(=O)N1CCOc2ccc(CCC(=O)Nc3ccc(F)cc3F)cc2C1,-9%
CCCn1c(C)c(CC(=O)N(C)Cc2nnc(C)o2)c2c1CC(C)(C)CC2=O,-19%
SMILES,Pf Dd2 inh
O=C(c1cccc(Cl)c1)N1CCc2nc(C3CC3)nc(-c3ccc(O)cc3)c2CC1,5µM*
C=CCNC(=O)c1coc(COc2ccc3ccc(OC)cc3c2)n1,i
FC(F)(F)CN1C2CCC1CN(c1ncnc3sc(Cl)nc13)C2,-10%
CCCCCn1c(=O)[nH]c2cc(C(=O)N3CCN(c4ccccc4)CC3)ccc2c1=O,9%
COCCOc1ccc(C(=O)N[C@@H]2CN(C3CCN(C)CC3)CCC[C@H]2O)cc1,-18%[44.1 µM]
Cc1ccc(-c2nnc(Nc3cccc(Cl)c3)c3ccccc23)cc1S(=O)(=O)N1CCOCC1,6%
O=C(CN1C(=O)NC2(CCS(=O)(=O)CC2)C1=O)Nc1cc(F)cc(F)c1,23%
COC[C@@H]1CN(S(=O)(=O)c2cccc(C)c2)C[C@H]1c1nc(C)no1,-2%
Cc1ccccc1NC(=O)N1CCC(CCNC(=O)c2ccnn2C)CC1,5%
CCn1cc(CN(C)C(=O)CCC[C@H]2NC[C@@H]3C[C@H]2CN(Cc2ccccc2)C3)c(C)n1,-24%
COc1ccc(-c2ccc3c(c2)C(=O)N2CCN(C(=O)C4CCCCC4)C[C@@H]2C(=O)N3)cc1,i
CN1C(=O)c2ccccc2Sc2ccc(NC(=O)Nc3ccccc3F)cc21,-14%
CN(Cc1cccc2ccccc12)C1CCCc2ccccc21 (stereo unspecified),11µM*
CC1Oc2ccc(NC(=O)c3ccc(F)cc3)cc2CN(Cc2ccccc2F)C1=O (stereo unspecified),i
CC(C)(C)CC(=O)Nc1ccc([C@H]2OCC(=O)N(CCN)[C@@H]2CO)cc1,-14%[44.1 µM]
COCCCNC(=O)[C@H]1CN(Cc2ccccc2)C[C@H]1C(=O)O,-7%
CCN1c2cc(C(N)=O)ccc2C(=O)N2CCCCCC21 (stereo unspecified),i
